Measured values: PubChem BioAssay AID2315 (National Center for Advancing Translational Sciences (NCATS), 2010)
Out of some 290,000 compounds screened, about 27,000 (9.3%) were called active. The sample holds actives, similar compounds and a random draw of the others, so the mix is not that of the screen. A number with no mark means an inactive call. Rule as the data show it: active = inhibition mostly above about 28% (no sharp cut-off); inactive = mostly below about 43%.

Experiment: A qHTS for Small Molecule Inhibitors of Shiga Toxin; also: 0% is about no effect
Details: Vero cells, Shiga toxin protein synthesis inhibition reporter; at 38.7 µM, active compounds read high
`CCCc1cc(C(=O)Nc2ccc(C(=O)OC)cc2)cs1` gave an inhibition of 28.2%.
`COc1ccc(CNC(=O)C2CCN(S(=O)(=O)c3ccc(SC)cc3)CC2)cc1` showed an inhibition of -9.94%.
In the case of `O=C(Nc1nc(-c2cccnc2)cs1)c1ccccc1F`, the inhibition is reported as 166% (active).
With `Cc1c(CC(=O)NCCCCCC(=O)O)c(=O)oc2cc3occ(-c4ccccc4)c3cc12` the inhibition was -4.34%.
With `CCn1c(CC(=O)Nc2ccccc2C)nnc1SCC(=O)NC1=NCCS1` the inhibition was 2.84%.
In the case of `COc1ccc(CN2CCCC(C(=O)N3CCCCC3)C2)cc1` (stereo unspecified), the inhibition is reported as -9.61%.
For `O=C(Nc1ccccc1)Nc1ccc(C(F)(F)F)cn1`, the inhibition was 53% (active).
In the case of `COc1ccccc1OCCNC(=O)CCNC(=O)c1ccccc1Cl`, the inhibition is reported as 5.05%.
For `CC(=O)c1cc(CN2CCC(n3nccc3NC(=O)c3ccccc3Cl)CC2)cs1`, the inhibition was -20.5%.
Compound `O=C(NC(=S)NC1CCCCC1)c1ccc(Cl)cc1` has an inhibition of -12.4%.
With `CSc1ccc(CCNC(=O)CS(=O)(=O)Cc2nc(-c3ccccc3F)oc2C)cc1` the inhibition was -3.45%.
In the case of `Cn1nccc1NS(=O)(=O)c1ccc(F)cc1`, the inhibition is reported as 160% (active).
With `CC1CCN(CC(=O)Nc2nccs2)CC1` the inhibition was -4.28%.
In the case of `CCCc1nc2ccccc2c(=O)n1/N=C/c1ccc(O)c(O)c1`, the inhibition is reported as -7.79%.
For `c1ccc(CN=C2Nc3ccccc3CS2)nc1`, the inhibition was 59.8% (active).
Compound `Cc1ccc(NC(=O)Cn2nnc(C(=O)NCc3ccco3)c2N)c(C)c1` has an inhibition of -2.94%.
For `Cc1cc(C)nc(NC(=O)C(C)N2C(=O)c3ccccc3C2=O)n1` (stereo unspecified), the inhibition was -5.77%.
For `c1ccc(-n2ncc3c2ncn2c(C4CCCCC4)nnc32)cc1`, the inhibition was 11.5%.
`CC(NC(=O)CCCC1CCCCC1)c1ccc(S(N)(=O)=O)cc1` (stereo unspecified) gave an inhibition of -5.49%.
With `C=CCc1ccccc1OCC(=O)N/N=C/c1ccccc1OCC` the inhibition was 13.2%.
For `O=C(c1noc2c1CCCC2)N1CCc2ccccc2C1`, the inhibition was 67.4% (active).
Compound `CCCOc1ccc(/C=N/NC(=O)C2CC2)c(OCCC)c1` has an inhibition of -6.76%.
Compound `CCCc1cc(=O)[nH]c(SCC(=O)c2cc(C)n(CCC)c2C)n1` has an inhibition of -17.8%.
`O=C(Nc1cnccn1)c1cccnc1` showed an inhibition of 11%.
Work on `O=C(Nc1ccc(C(=O)O)cc1)/C(=C\c1ccccc1)NC(=O)c1ccc(Br)cc1` yielded an inhibition of -9.04%.
Work on `Cc1cc(N(C)C)nc(Cl)n1` yielded an inhibition of -9.68%.
For `CSc1ncc(C(=O)NCCCc2ccccc2)c(C)n1`, the inhibition was 28.3%.
In the case of `O=C(Cc1nc2ccccc2[nH]c1=O)c1ccc(Cl)cc1`, the inhibition is reported as 66.3% (active).
`COc1ccccc1CC(=O)Nc1ccc(S(=O)(=O)N2CCCC2)cc1` gave an inhibition of -2.78%.
`O=C(COc1nsnc1N1CCOCC1)Nc1ccccc1Cl` gave an inhibition of 5.96%.
`CCSc1nc2sc3c(c2c(=O)[nH]1)CC(C)(C)OC3` gave an inhibition of 4.12%.
In the case of `CCOC(=O)C1CN(S(=O)(=O)c2ccc(OC)cc2)c2cc(Cl)ccc2O1` (stereo unspecified), the inhibition is reported as -12.8%.
In the case of `CC(C)(C)C1CCC(=NNC(=O)c2cc(-c3ccccc3)n[nH]2)CC1` (stereo unspecified), the inhibition is reported as 5.96%.
`COc1ccc(CN2CCC(n3nccc3NC(=O)CCCc3ccccc3)CC2)cc1C` gave an inhibition of -2.11%.
Compound `Cc1cccc(C(=O)N2CCC(c3nc4ccccc4s3)CC2)c1` has an inhibition of -12.1%.
`O=C1CN(Cc2ccccc2)S(=O)(=O)c2ccccc21` gave an inhibition of -2.75%.
In the case of `COc1cc(/C=N/NC(=O)Cc2ccccc2)cc(OC)c1OC`, the inhibition is reported as -8.46%.
In the case of `C#CCOc1ccc(/C=C2/C(=O)ON=C2C)cc1OCC`, the inhibition is reported as 13.8%.
With `Cn1nccc1/C=N\NC(=O)c1ccc(Cl)cc1` the inhibition was 30.8% (active).
Compound `CCCCCC(=O)Nc1ccc(-c2cn3cccnc3n2)cc1` has an inhibition of 64.5%.
`O=C(CS(=O)(=O)c1ccccc1)Nc1ccc(S(=O)(=O)Nc2ccccn2)cc1` gave an inhibition of -7.44%.
In the case of `O=C(CCn1nnc2ccccc21)OCC(=O)c1ccc([N+](=O)[O-])cc1`, the inhibition is reported as -9.08%.
`CCNC(=O)COC(=O)CCNC(=O)c1cccc(C)c1` gave an inhibition of 43.3%.
`Cc1ccc(NC(=O)NC(=O)CSc2nnc(-c3ccc(OC(F)F)cc3)n2N)c(C)c1` gave an inhibition of 12.9%.
Work on `CC(=O)OCC(NC(=O)C(Cc1ccccc1)NC(=O)OC(C)(C)C)C1OC(n2ccc(=O)[nH]c2=O)C(OC(C)=O)C1OC(C)=O` (stereo unspecified) yielded an inhibition of 7.84%.
With `CC(=O)Oc1cccc(C(=O)Nc2ccccc2NC(=O)c2cccc(OC(C)=O)c2)c1` the inhibition was -7.51%.
Work on `O=C(Nc1cccc(Cl)c1)C1CCCN(c2cnccn2)C1` (stereo unspecified) yielded an inhibition of -10.4%.
In the case of `Cc1cnc(C(=O)N2CCCC(N3CCN(c4ccccc4F)CC3)C2)cn1` (stereo unspecified), the inhibition is reported as -6.28%.
Compound `Cc1cc(/C=C2/SC(=O)N(CC(=O)N3CCCC3)C2=O)c(C)n1C` has an inhibition of -6.33%.
Compound `COc1cccc(CNC(=O)c2cccnc2Sc2ccc(Cl)cc2)c1` has an inhibition of -40.4%.
Compound `COc1cccc(NC(=S)N(Cc2ccc(C)cc2)Cc2ccccn2)c1` has an inhibition of -9.99%.
`Cc1ccc(CN(C)Cc2cc(=O)oc3cc(C)c(Cl)cc23)cc1` showed an inhibition of 7.75%.
Work on `c1ccc(C2=Nc3cccc4cccc(c34)N2)cc1` yielded an inhibition of 3.03%.
`Cc1nn(C)cc1C(=O)NNC(=S)Nc1ccc(Cl)cc1` gave an inhibition of 3.52%.
With `CC1CC(C)CN(C(=O)CSc2ccsc2[N+](=O)[O-])C1` (stereo unspecified) the inhibition was 63.3% (active).
For `Cc1cnc(NC(=O)CSc2nnc(-c3ccc(Cl)cc3Cl)n2N)s1`, the inhibition was 20.9% (active).
In the case of `O=C(Nc1cccc([N+](=O)[O-])c1)Nn1cnnc1`, the inhibition is reported as -6.68%.
Compound `CCCCNC(=O)CN1C(=O)NC(Cc2ccccc2)(Cc2ccccc2)C1=O` has an inhibition of 2.69%.
Compound `O=C(CN(CC1CCCO1)C(=O)CNS(=O)(=O)c1ccc(Cl)cc1)NCc1ccccc1` (stereo unspecified) has an inhibition of -14%.
`Cc1cccc(NC(=O)CSCC(=O)Nc2nnc(C3CC3)s2)c1` gave an inhibition of 14.9%.
With `CCCCC(=O)Nc1nnc(S(=O)(=O)N(C)Cc2ccco2)s1` the inhibition was 10.1%.
In the case of `Cc1ccc(-n2c(SCC(=O)N3CCC(C(=O)O)CC3)nc3ccccc3c2=O)cc1C`, the inhibition is reported as 45.4% (active).
In the case of `Oc1ccc(C2Nc3cccc4cccc(c34)N2)cc1`, the inhibition is reported as -4.55%.
For `COc1cc(C2CC(=O)c3cnc(NC(C)=O)nc3C2)cc(OC)c1OC` (stereo unspecified), the inhibition was 21.5%.
Work on `COC(=O)[C@@H]1CCCN1C(=O)c1cc(COc2cccc3cccnc23)on1` yielded an inhibition of 18.1%.
`CN(CC1CCCO1)S(=O)(=O)c1ccc(C(=O)Nc2ccc(F)cc2)cc1` (stereo unspecified) gave an inhibition of 11.9%.
With `CCOC(=O)/C(C#N)=C/c1cn(CCC(=O)O)nc1-c1ccc(Br)cc1` the inhibition was 2.95%.
`Cc1ccc(-c2noc(CC(c3ccccc3)c3ccccc3)n2)cc1` gave an inhibition of -20.2%.
In the case of `O=C(NCCN1CCCC(O)C1)c1cc(COc2c(F)cccc2F)on1` (stereo unspecified), the inhibition is reported as -6.84%.
With `O=C(c1ccco1)N1CCN(C(=O)c2cc(-c3ccccc3F)no2)CC1` the inhibition was 66.3% (active).
In the case of `Cc1cc(Nc2ccc(C(=O)N3CCCCC3)cc2)c2cccc(C)c2n1`, the inhibition is reported as -5.1%.
Work on `CCOc1cc2[nH]c(=S)n(Cc3ccc(C(=O)N4CCN(C)CC4)cc3)c(=O)c2cc1OCC` yielded an inhibition of 6.6%.
With `O=S(=O)(c1ccc(Br)cc1)c1nc(-c2ccccc2)oc1N1CCOCC1` the inhibition was -6.09%.
In the case of `CC(C)c1ccc(/C=C2\NC(=O)NC2=O)cc1`, the inhibition is reported as 38.8%.
Compound `COc1ccc(C(=O)COC(=O)Cn2cnc3c2c(=O)n(C)c(=O)n3C)c(OC)c1` has an inhibition of -5.14%.
In the case of `Cc1nc2ccccc2nc(C)c1=NOCc1ccc(Cl)cc1Cl`, the inhibition is reported as 112% (active).
In the case of `O=C(c1cc(COc2c(F)cccc2F)on1)N1CCSCC1`, the inhibition is reported as 100% (active).
For `O=C(NCc1ccccc1)C(c1cccnc1)N(C(=O)c1csnn1)c1ccc(F)cc1` (stereo unspecified), the inhibition was 1.7%.
In the case of `Cc1ccc(C)c(N2CCN(C(=O)Cn3ncn4cccc4c3=O)CC2)c1`, the inhibition is reported as -2.82%.
Compound `Cc1ccc2nc(COc3ccc(N(C)S(=O)(=O)c4ccccc4)cc3)cc(=O)n2c1` has an inhibition of 13.5%.
In the case of `CCOC(=O)/C(C#N)=C/c1ccc(N2CCCCC2)cc1`, the inhibition is reported as 111% (active).
In the case of `O=C(Nc1nc2c(F)cc(F)cc2s1)C1COc2ccccc2O1` (stereo unspecified), the inhibition is reported as 71.8% (active).
In the case of `N/C(=N\OC(=O)c1ccc2c(c1)OCO2)c1ccc(Br)cc1`, the inhibition is reported as 73.3% (active).
Compound `CN1CCN(c2ccc(S(=O)(=O)N3CCCCC3)cc2NC(=O)Cc2ccccc2F)CC1` has an inhibition of -8%.
For `CC(C)[C@@H]1COC(c2cccc(C3=N[C@H](C(C)C)CO3)c2)=N1`, the inhibition was 46.5% (active).
With `O=C(COc1ccc(Cl)cc1)Nc1ccc2c(c1)OCO2` the inhibition was 71.8% (active).
Work on `COCCn1c(N)c(NCc2ccccc2)c(=O)[nH]c1=O` yielded an inhibition of -3.86%.
Compound `Cc1ccc(S(=O)(=O)NCc2ccc(C(=O)NC3CCC(C)CC3)cc2)cc1` (stereo unspecified) has an inhibition of -2.09%.
With `Cc1cnc(NC(=O)c2ccc(Cl)nc2)s1` the inhibition was 109% (active).
In the case of `Nc1cccc(-c2cc(-c3ccccc3)nc(-c3cccc(N)c3)n2)c1`, the inhibition is reported as -3.83%.
`CC1CCN(C(=O)Cn2nnnc2CN2CCOCC2)CC1` gave an inhibition of 15.5%.
Compound `COc1ccc(C(=O)Nc2nc(-c3ccc(OC)cc3)c(-c3ccc([N+](=O)[O-])cc3)s2)cc1` has an inhibition of -3.81%.
`O=C(CC1C(=O)NCCN1C(=O)c1ccc([N+](=O)[O-])cc1)Nc1cccc(Cl)c1` (stereo unspecified) gave an inhibition of -30.7%.
Compound `CN(C)c1ccnc(Nc2ccc(F)cc2)c1C#N` has an inhibition of 7.86%.
`Cc1cc(NS(=O)(=O)c2ccc(NC(=O)c3cccnc3)cc2)nc(C)n1` gave an inhibition of 2.23%.
`Cc1ccc(C)c(S(=O)(=O)Nc2cccc(-n3cnnn3)c2)c1` gave an inhibition of 23.9%.
